# Peg3 promoter = Peg3 promoter-driven luciferase inhibitors, primary screen, cell-based, HeLa, luciferase luminescence; inhibition, % at 20 µM; AID 588405, 2011; HeLa PEG-Prom luciferase reporter, overnight; 360,000 compounds, 1.7% hits;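 active = inhibition of at least 50% at 20 µM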
# PAX8 inh HTS = inhibitors of PAX8-driven TPO luciferase reporter, primary screen, RMG-I cells, single concentration. 360,000 compounds, 1.2% hits. SteadyGlo, 24 h. inhibition, % at 12.6 µM. AID 652154, 2013;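 active = mean replicate inhibition at least 60% with every replicate also reaching 60%; inconclusive = only one of the two criteria is met; inactive = mean below 60% and not all replicates reaching 60%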;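 note: luciferase light reporting Pax8 driven TPO promoter activity; plate controls were median of neutral control wells for no effect and mitoxantrone controls for full effect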
# HIF-2a block = HIF-2a reporter inhibitors, primary screen, luminescence, 786-0 RCC cells; 360,000 compounds, 0.72% hits; AID 624352, 2012; 786-0 RCC cells HIF-2a reporter, luciferase luminescence, overnight; inhibition, % at 18.8 µM;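 active = inhibition of the luminescence signal of 40% or more relative to plate controls, in a single-dose primary screen at 18.75 µM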
# Shn3 3UTR inh = reduction of Shn3 3'UTR firefly luciferase signal, primary screen, Schnurri-3 inhibitor project, cell-based, Clone20 osteoblasts, set 2. Clone20 osteoblast Shn3 3'UTR firefly luciferase, 24 h. inhibition, % at 12.5 µM. 360,000 compounds, 0.52% hits. AID 588674, 2011;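 active = mean inhibition of at least 75% with every replicate also reaching 75%; inconclusive = mean inhibition at least 75% but some replicate below; inactive = mean inhibition below 75%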;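 note: 0% = median of neutral control wells and 100% = pilot-screen positive control compound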
# EBV LMP1 NFkB = EBV LMP1-driven NF-kappaB luciferase reporter inhibitors, primary screen, cell-based, luminescence, single point | inhibition, % at 12.5 µM | LMP1-induced NF-kappaB luciferase reporter cells | AID 504558, 2011 | 350,000 compounds, 0.69% hits; in the data active = inhibition above about 41%; inconclusive = no clear call, values can overlap the other calls;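 note: 0% = neutral control wells and 100% = reference inhibitor control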
# TRPM1 prom inh = inhibitors of MITF-dependent TRPM1 promoter reporter, primary screen, cell-based, SK-MEL-5, single point, luciferase | inhibition, % at 12.5 µM | SK-MEL-5 TRPM1 promoter luciferase, 24 h | AID 488899, 2010 | 330,000 compounds, 0.83% hits;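 active = mean inhibition across replicates of 60% or more, whatever share of single replicates reaches that level; inconclusive = some that reach 60%, reason not given; inactive = mean inhibition across replicates below 60%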
# * marks the source's active call; other numbers are inactive results; ? = inconclusive; . = no result shown. Most compounds without a hit are left out; they make up all but 2.8% or so of the library.
SMILES,Peg3 promoter,PAX8 inh HTS,HIF-2a block,Shn3 3UTR inh,EBV LMP1 NFkB,TRPM1 prom inh
O=C(CN1CC(c2ccccc2)CC1=O)N/N=C/c1cc(Br)ccc1O (centres undefined),46,21,27,88*,1,10
COc1ccc(CN(C)C[C@H]2Oc3c(NC(=O)Nc4ccc(C(F)(F)F)cc4)cccc3C(=O)N([C@@H](C)CO)C[C@@H]2C)cc1,.,-6,.,.,.,.
C/C=C/c1cnc2c(c1)C(=O)N([C@@H](C)CO)C[C@H](C)[C@H](CN(C)C(=O)c1cnccn1)O2,.,-2,.,.,.,.
CN1CCN(C(=O)C[C@H]2CC[C@H](NS(=O)(=O)c3cccc(F)c3)[C@H](CO)O2)CC1,.,-28,.,.,.,.
Oc1ccc(N=Nc2ccc3c(c2)OCCO3)c2ncccc12,-34,76*,4,95*,-6,73*
Cc1ccc(S(=O)(=O)N[C@@H]2CC[C@@H](CCn3cc(-c4cccnc4)nn3)O[C@H]2CO)cc1,.,6,.,.,.,.
COCc1cn(CC[C@@H]2CC[C@H](NC(=O)Nc3ccc(Cl)cc3)[C@@H](CO)O2)nn1,.,-21,.,.,.,.
CC1=C(C(=O)Nc2ccccc2)C(c2ccc(C)cc2)N=C(Nc2nc3ccccc3o2)N1 (centres undefined),77*,.,2,68,-16,22
C[C@@H]1CN([C@@H](C)CO)C(=O)c2cc(NC(=O)Nc3ccc(F)cc3)ccc2O[C@@H](C)CCCCO[C@@H]1CN(C)Cc1ccc(C(F)(F)F)cc1,.,80*,.,.,.,.
CC(C)N1CCc2c(sc(NC(=O)c3ccc(S(=O)(=O)N4CCc5ccccc54)cc3)c2C(N)=O)C1,98*,.,8,18,-11,3
OC(CNC1CCCCCC1)COc1cccc2ccccc12 (centres undefined),92*,7,10,70,13,-22
C[C@@H]1CN([C@@H](C)CO)C(=O)c2cc(N(C)C)ccc2O[C@H]1CN(C)C(=O)Nc1ccc(C(F)(F)F)cc1,.,24,.,.,.,.
COc1ccc(CC(N)c2csc(NC(=O)Nc3ccccc3C(C)C)n2)cc1 (centres undefined),100*,12,3,9,.,.
O=C(Nc1cccc(S(=O)(=O)N2CCCCC2)c1)c1cc2ccccc2o1,-22,-10,-44,33,-3,-7
O=C(NC1=C(Nc2ccc(Cl)cc2)C(=O)c2ccccc2C1=O)c1ccccc1,3,47,8,-14,-2,72*
C[C@@H]1CN([C@H](C)CO)C(=O)c2cc(NS(=O)(=O)c3ccc(Cl)cc3)ccc2O[C@@H](C)CCCCO[C@H]1CN(C)S(=O)(=O)c1ccc(F)cc1,.,87*,.,.,.,.
C[C@@H]1CN([C@H](C)CO)C(=O)c2cc(NC(=O)Nc3ccc(F)cc3)ccc2O[C@H]1CN(C)Cc1ccc(C(F)(F)F)cc1,.,68*,.,.,.,.
COc1cc(C(=O)N/N=C/c2sccc2C)cc(OC)c1OC,-8,81*,20,22,-2,50
C[C@@H]1CN([C@H](C)CO)C(=O)c2c(c3ccccc3n2C)-c2ccccc2CO[C@H]1CN(C)C(=O)Nc1ccnc(N2CCOCC2)c1,.,-12,.,.,.,.
Cc1ccccc1-c1ccc(C2[C@@H]3CN(C(=O)NC4CCCCC4)C[C@H]2N3)cc1 (some centres undefined),.,37,.,.,.,.
CCCCCCCCCCOC(=O)Cn1c(COc2ccccc2)[n+](C)c2ccccc21,100*,71*,-12,?,29,11
S=C1NC2=C(CCCC2=C2SCCCS2)C(c2ccccc2)N1 (centres undefined),4,19,2,-5,-8,7
CC(C)(C)[C@@H]1COC(=O)[C@@H](NC(=O)OCC2c3ccccc3-c3ccccc32)C/C=C\C[C@@H](CC(=O)NCCO)C(=O)N1,4,-8,-2,86*,-6,8
Cc1c(NC(=O)C(C)OC(=O)c2c3c(nc4ccccc24)CCC3)c(=O)n(-c2ccccc2)n1C (centres undefined),12,73*,13,8,3,-5
COc1ccc(OCC(=O)Nc2nccs2)cc1,-3,-6,-14,6,?,-1
SMILES,Peg3 promoter,PAX8 inh HTS,HIF-2a block,Shn3 3UTR inh,EBV LMP1 NFkB,TRPM1 prom inh
C[C@@H]1CN([C@H](C)CO)C(=O)c2cc(C3=CCCCC3)cnc2O[C@@H]1CN(C)Cc1ccc(C(=O)O)cc1,.,-22,.,.,.,.
Oc1cc(Nc2ccccc2)cc2cccnc12,15,96*,-4,94*,-2,56
CNC(=O)c1[nH]cnc1C(=O)N[C@@H](CCCCNC(=O)OC(C)(C)C)C(=O)OC(C)(C)C,6,-17,8,-24,44*,-17
Cc1cc(C(C)(C)C)cc(S(=O)(=O)Nc2ccc(O)c(C(=O)O)c2)c1C,18,.,-15,-15,-4,4
C[C@@H]1CN([C@@H](C)CO)C(=O)c2cc(NS(=O)(=O)c3ccc(Cl)cc3)ccc2O[C@@H](C)CCCCO[C@@H]1CN(C)C(=O)Nc1ccc(F)cc1,.,5,.,.,.,.
O=C(NCCCNC(=O)c1ccco1)c1ccc(Cl)c(Cl)c1,53*,5,-4,9,-6,7
COc1cccc(S(=O)(=O)N[C@H]2CC[C@H](CC(=O)NCc3ccc(F)cc3)O[C@H]2CO)c1,.,-7,.,.,.,.
CC(C)NC(=O)Nc1ccc2c(c1)C(=O)N([C@H](C)CO)C[C@@H](C)[C@@H](CN(C)C(=O)Nc1ccc(C(F)(F)F)cc1)OCCCC[C@@H](C)O2,.,8,.,.,.,.
O=C(C1CCCC1)N1[C@H](CO)[C@H]2c3ccccc3N(S(=O)(=O)c3ccc(F)cc3)C[C@H]21,.,32,.,.,.,.
Cc1cccc(N=Nc2ccc(O)c3ncccc23)c1,-102,52,-94,87*,52*,71*
CCOC(=O)c1c(NC(C)=O)sc2c1CCN(Cc1ccccc1)C2,9,-3,-6,-4,0,.
COc1ccc(S(=O)(=O)N(C)C[C@H]2OCCCC[C@@H](C)Oc3ccc(NC(=O)CCCN(C)C)cc3C(=O)N([C@@H](C)CO)C[C@H]2C)cc1,.,1,.,.,.,.
CCOc1ccc(-n2nc3ccc(N)cc3n2)cc1,-112,-28,36,32,7,24
C[C@H](CO)N1C[C@H](C)[C@@H](CN(C)C(=O)Nc2ccc3c(c2)OCO3)Oc2cc(C#Cc3ccncc3)ccc2S1(=O)=O,.,100*,.,.,.,.
COc1ccccc1C(CC(=O)Nc1ccc(C)c(C)c1)c1ccc(OC(C)C)cc1 (centres undefined),15,12,19,26,4,16
CCCCC(=O)NNC(=O)c1c(O)c2ccccc2[nH]c1=O,9,-24,11,-1,4,-1
